Laboratory results published in article PMC7819943, “Rice protein-binding microarrays: a tool to detect cis-acting elements near promoter regions in rice”.
Whole data set: some 68,000 sequences, median “fluorescence intensity (a.u.)” near 9,100, cut for the highest 2% near 16,000. The sample as a whole holds a higher share of the highest values than the screen did.

What follows are sequences tested against OsWRKY34 (Oryza sativa, UniProt Q0JBA9 1-250) (assay: protein-binding microarray (RPBM); PBS, 2% BSA, 51.3 ng/ul salmon testes DNA, 50 uM zinc acetate, 200 nM TF, 25 C, 1 h; high values mean tight binding). Conditions: protein: recombinant; tags: N-terminal polyhistidine and DsRed monomer fusion (pET32a); label: CyDye5-dUTP incorporated in the synthesized complementary strand; 3' TTTTT single-stranded linker to array surface; dsDNA, one strand shown.
Chain of OsWRKY34 (Q0JBA9 entry or part of it): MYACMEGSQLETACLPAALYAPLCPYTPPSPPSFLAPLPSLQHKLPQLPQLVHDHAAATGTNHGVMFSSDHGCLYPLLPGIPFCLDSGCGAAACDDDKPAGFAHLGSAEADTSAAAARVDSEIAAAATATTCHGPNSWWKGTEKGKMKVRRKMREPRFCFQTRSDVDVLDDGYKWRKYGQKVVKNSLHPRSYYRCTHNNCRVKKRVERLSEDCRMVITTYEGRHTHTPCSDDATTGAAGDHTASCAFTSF
Outline: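 The binding signal is fluorescence intensity per feature, in arbitrary units, read on an Axon 4000B scanner. Polyhistidine- and DsRed-tagged transcription factors (N-terminal fusions) from E. coli BL21-CodonPlus were purified on Ni–NTA and applied at 200 nM for 1 h at 25 °C to a double-stranded, BSA-blocked custom Agilent array in buffer with 50 µM zinc acetate.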

Sequence	binding signal
CTACATCTTCTCTCGCTATCTCTCTCTGTACTCTCTCTCTCGGAGTCACCTAGTGCAG	11400 fluorescence intensity (a.u.)
TCGTGCGTGCGTGTTTAATTGTCAACCCATACACAACTTGCGGAGTCACCTAGTGCAG	8510 fluorescence intensity (a.u.)
GTTCTTGGTTCCTGCATTTCTTTTCTTTTTTGCCTTTGTTCGGAGTCACCTAGTGCAG	11300 fluorescence intensity (a.u.)
GGAGGGTGGGGTAGGAGAGGATGCGGCGGGCGCCATGGCTCGGAGTCACCTAGTGCAG	8590 fluorescence intensity (a.u.)
CAGCGACGGTGGGGAGGTGGGCGTGGGCGGTTGCCGGCGGCGGAGTCACCTAGTGCAG	11200 fluorescence intensity (a.u.)
CGCGCCCACCAGTCCACTCACGCGGTCACTCTCCTCCAGTCGGAGTCACCTAGTGCAG	8140 fluorescence intensity (a.u.)
CCCATCAACCGCCAAAGACTTCCCGCGCGCGTCTACATATCGGAGTCACCTAGTGCAG	8450 fluorescence intensity (a.u.)
TTTTTATATGTTTGGTTCTTATGAGTTCCTAAGTGTGAAACGGAGTCACCTAGTGCAG	8230 fluorescence intensity (a.u.)
CATCTTACCTTACGTCCACCGCATCTCATCCTTTGCTGTTCGGAGTCACCTAGTGCAG	12200 fluorescence intensity (a.u.)
ATTTCCCGTCCTTGTCCTAAATGAGTACTAATTTTGATTTCGGAGTCACCTAGTGCAG	10400 fluorescence intensity (a.u.)
AGCCACAAATCCTTATTCGTTCAATTGTTTTTCTTCCTCTCGGAGTCACCTAGTGCAG	8140 fluorescence intensity (a.u.)
GTATGTGGGTGGTGGTATTTTTTTTATCCTGGTTACGACCCGGAGTCACCTAGTGCAG	19700 fluorescence intensity (a.u.)
GCCATGGGGTTGACTCTCTGGGTGTTCTTGGTTTCTTGGCCGGAGTCACCTAGTGCAG	10500 fluorescence intensity (a.u.)
TTGCAGTATCCCGGTTGCCCACCTTTCATGGTCCATCACCCGGAGTCACCTAGTGCAG	8490 fluorescence intensity (a.u.)
CTCTTGAACGTTGTCGCCCGCCGTTTCCCGCCGCTGTCTCCGGAGTCACCTAGTGCAG	18200 fluorescence intensity (a.u.)
GTTTTTTAATAGATAACGCCGTTGACTTTTTTTCACATGTCGGAGTCACCTAGTGCAG	21500 fluorescence intensity (a.u.)
GACACCACATAAAGACACCCATCCCCGTGATCAACTACCTCGGAGTCACCTAGTGCAG	8320 fluorescence intensity (a.u.)
TGTGAGGTGGGGTCGGGGTGGAAGTGGGTGAGGAGGGGTGCGGAGTCACCTAGTGCAG	21700 fluorescence intensity (a.u.)
TCTTTCATACGGAATTCCTTTTCATTATTGGATGCCAGCTCGGAGTCACCTAGTGCAG	9330 fluorescence intensity (a.u.)
GAACTGCTCCCTCCATCCATAAATATTTGACGCCGTTGACCGGAGTCACCTAGTGCAG	11900 fluorescence intensity (a.u.)
TTCTATGTTGTGGTTCTGTGTTTTACACTTCAGTTTTGTTCGGAGTCACCTAGTGCAG	8030 fluorescence intensity (a.u.)

Sequence	binding signal
AGTTTTGCACTGTTTATGTCTCACGTTTGACCGTTCGTTTCGGAGTCACCTAGTGCAG	11400 fluorescence intensity (a.u.)
ACTTCTTTAGGCGTTGACTTCTCCCTTTTCCTTTACTATTCGGAGTCACCTAGTGCAG	14800 fluorescence intensity (a.u.)
AATTCATTTGTCTTGGTACGCTGTTGGGGCGTAATAGGGGCGGAGTCACCTAGTGCAG	13200 fluorescence intensity (a.u.)
CTTTTTCCTTGCAATCGTGATTCTTTTTTTTTTCCCTTTTCGGAGTCACCTAGTGCAG	17400 fluorescence intensity (a.u.)
CTATTTTATAAAATCTTTGTTTATGCATACCAGCTAAATTCGGAGTCACCTAGTGCAG	8800 fluorescence intensity (a.u.)
GACGCCGTTGACTTTTTATCACATATTTGACCGTTCGTCTCGGAGTCACCTAGTGCAG	20400 fluorescence intensity (a.u.)
CATAAACGACGCCGCATCAGACAAACTAAACGCGACAATACGGAGTCACCTAGTGCAG	8100 fluorescence intensity (a.u.)
CTTGTACATCTGTCTTGCTAGAGTCTTTCACAAGATTACACGGAGTCACCTAGTGCAG	8080 fluorescence intensity (a.u.)
GGGGCTGTTTGGTTTCCAGGGACTTATTCCAAGTCCCTGTCGGAGTCACCTAGTGCAG	9750 fluorescence intensity (a.u.)
GCCACAGCTCTTGATTTCTCGCTGGATCCTGGTTTTCACCCGGAGTCACCTAGTGCAG	8430 fluorescence intensity (a.u.)
GTGACCCAACATTCAGATTCATCTTTTTTTTTCACCTTCTCGGAGTCACCTAGTGCAG	11300 fluorescence intensity (a.u.)
ATACCGCCTATTTGCCACTCGTTTTTCTTCTCTTGGGCCGCGGAGTCACCTAGTGCAG	18700 fluorescence intensity (a.u.)
CATTGACTTTTTCTCACATATTTGTCCATTCGTCTTATTACGGAGTCACCTAGTGCAG	16100 fluorescence intensity (a.u.)
TTTCTCATATGTTTGACCATTCGTCTTATTAAAAAAATTTCGGAGTCACCTAGTGCAG	8930 fluorescence intensity (a.u.)
GCCTTTTTCTTGCGTGTAGGTTGTTCTGTTGAGAGAAAGACGGAGTCACCTAGTGCAG	17700 fluorescence intensity (a.u.)
AGGTGAGGTGGAGGAGGAGGAGGAGGAGGAGATCGGGATGCGGAGTCACCTAGTGCAG	8790 fluorescence intensity (a.u.)
GAATTAAACTTTGCATGGTTTCTGTTTGGTCAAACTTCTCCGGAGTCACCTAGTGCAG	9130 fluorescence intensity (a.u.)
AACGTACTAATGCATGACACCGTTGACTTTTTTTCAACGTCGGAGTCACCTAGTGCAG	40400 fluorescence intensity (a.u.)
CCCAGATTCGCCCCGCACCGCACCGCCCTTGGCTCGCCCCCGGAGTCACCTAGTGCAG	8340 fluorescence intensity (a.u.)
GGTGGGTTGGGCCGTGATTTGTATGGACTTTATTTGTAAGCGGAGTCACCTAGTGCAG	19000 fluorescence intensity (a.u.)
CCACGCTATCCCATGCGATTCGAGAAGGTTCCACACACACCGGAGTCACCTAGTGCAG	8430 fluorescence intensity (a.u.)

Sequence	binding signal
TCTTTCCTGTTTCCGCTTGGTTTTCCGGTGTTTATTTTGTCGGAGTCACCTAGTGCAG	14200 fluorescence intensity (a.u.)
CTGCCGAAGCAACGGATCTGAATCTACGTACCGAGCTTGTCGGAGTCACCTAGTGCAG	64600 fluorescence intensity (a.u.)
AGATGAGAGGTTTGGTTGGTTGGATGGTGGGGAGCGCCCGCGGAGTCACCTAGTGCAG	10400 fluorescence intensity (a.u.)
TCACCGATTCACTCTCCTAGTCCTAGAGTCCTGGTCCATCCGGAGTCACCTAGTGCAG	8440 fluorescence intensity (a.u.)
GATCCGCATCACTGATTCACTGCACTTCGCCCGCCGTCTGCGGAGTCACCTAGTGCAG	9810 fluorescence intensity (a.u.)
GTTTTACACTATTCACGTTCAACGTTTGACCGTTCGTCTTCGGAGTCACCTAGTGCAG	13400 fluorescence intensity (a.u.)
CTCCCTCCATCCCAAAATGTTTGACGCCGTTGACTTTTTACGGAGTCACCTAGTGCAG	15900 fluorescence intensity (a.u.)
CAAATTATGAGCCTGTTCACTTTGATGCTCTTTTCAACCACGGAGTCACCTAGTGCAG	8320 fluorescence intensity (a.u.)
CAAGATGGGTCGGGTTGGGTGGGGTTACTCGCACTAGCACCGGAGTCACCTAGTGCAG	22300 fluorescence intensity (a.u.)
GTCTTTTGGTGGGTGGGAAATCACTTCCATTTCCCATTAGCGGAGTCACCTAGTGCAG	11300 fluorescence intensity (a.u.)
TGTTCGCGTCCATCGTTGACTTTTTCAACGCCATGCACGCCGGAGTCACCTAGTGCAG	30900 fluorescence intensity (a.u.)
ATCCGATCTCTCTTCTCATTCTCTTCTCTTGGTTTGGGGTCGGAGTCACCTAGTGCAG	8220 fluorescence intensity (a.u.)
ACTCGTTGACCAAAGGGAGTGGAGTTTGAAAGGGTGGGAGCGGAGTCACCTAGTGCAG	14600 fluorescence intensity (a.u.)
TGTAAGTCATTCCACCATTTCCCACATTCATATTGATGCCCGGAGTCACCTAGTGCAG	8890 fluorescence intensity (a.u.)
TGGAGCTGGTTTTTGGGTGGTGTTTTCTCTGTGATCGTGGCGGAGTCACCTAGTGCAG	9760 fluorescence intensity (a.u.)
ACGTGTCCTTCTCTCTTTTTTTCTTTTTCGTTTTCTTCTCCGGAGTCACCTAGTGCAG	8280 fluorescence intensity (a.u.)
TATTTTTTGCATTTTGCTCCCTGATTTGAACTGTATTTCTCGGAGTCACCTAGTGCAG	8660 fluorescence intensity (a.u.)
GGGGTCGGGGTGGGAGAGGGAGGCTACACTACAGCAGCAGCGGAGTCACCTAGTGCAG	11100 fluorescence intensity (a.u.)
TTTTCGTGTTCGGGTTTGGGTTTGAGTGCCGCATCTGCAACGGAGTCACCTAGTGCAG	21500 fluorescence intensity (a.u.)
CTAAAATTTCCTTATGTTTTCTTCTTCTTCTAGTTATGTGCGGAGTCACCTAGTGCAG	8800 fluorescence intensity (a.u.)
GATCGTGGAATTAATTCCACCTTAGTTGTTATGGGCGGGTCGGAGTCACCTAGTGCAG	11400 fluorescence intensity (a.u.)

Sequence	binding signal
TTTTTCGCACGTTCTCTTTCGCCCTGTTTTTTTTGAAAGACGGAGTCACCTAGTGCAG	13300 fluorescence intensity (a.u.)
ATATCTCACTTTGACTGCTTGTTGTTATCGTTCTTTTATACGGAGTCACCTAGTGCAG	12000 fluorescence intensity (a.u.)
GGTGCGGGGTGGCGGTGCTCGGCCACAGCGGCGCGCGGGGCGGAGTCACCTAGTGCAG	8130 fluorescence intensity (a.u.)
AGCGGTTTCTTGGTTGGGGTTTAGTGTCTGCATTGGATATCGGAGTCACCTAGTGCAG	18200 fluorescence intensity (a.u.)
GATATGCATTTTCCCTGCTTTCCCTGCTTTTCCCCTTTTTCGGAGTCACCTAGTGCAG	16400 fluorescence intensity (a.u.)
TGCAATTCGTACTTTTTCCTACAATTAAACAGCTACATGTCGGAGTCACCTAGTGCAG	9500 fluorescence intensity (a.u.)
CATGGGCTAATGTCCTTTTTTTATATATTTTTTTTGCCCTCGGAGTCACCTAGTGCAG	8990 fluorescence intensity (a.u.)
TTTTATAAATTCGAGCGTGTGCGGGTTTCGTTTTCTCACTCGGAGTCACCTAGTGCAG	9840 fluorescence intensity (a.u.)
TGGTGTGTTTTTTGGGATGTTTCGGTAGGTATTTTGTGATCGGAGTCACCTAGTGCAG	12000 fluorescence intensity (a.u.)
CGCTTTTGCACAGTATTTTTATTTGCAGAGTTATGTTTGTCGGAGTCACCTAGTGCAG	8090 fluorescence intensity (a.u.)
AATTTCGGAAGGGTTGGTTTAGGCAGTAATATTCTCCATTCGGAGTCACCTAGTGCAG	8280 fluorescence intensity (a.u.)
CCTCGCTCCTCCTCGTCGCAGATCGATCTCAAACCTTCAGCGGAGTCACCTAGTGCAG	8730 fluorescence intensity (a.u.)
CCAGTCAATTTCCCCACGTGCCATCTCGCTGCATCCGCCGCGGAGTCACCTAGTGCAG	10500 fluorescence intensity (a.u.)
CTAGCCCGTTAACATTACTGTTCATCTCCCTATCCGTCTCCGGAGTCACCTAGTGCAG	9570 fluorescence intensity (a.u.)
GCACCTCTTTCCTATCACGCGTCACCTTGCTCCATTGTCGCGGAGTCACCTAGTGCAG	19000 fluorescence intensity (a.u.)
CCACTTGTACATATACAACTTGTTTTGTGGGGAGGGGTGTCGGAGTCACCTAGTGCAG	12700 fluorescence intensity (a.u.)
AATTCGTACTTTTTCCTTTGTGTTTTGTCTATCTTAAATTCGGAGTCACCTAGTGCAG	14300 fluorescence intensity (a.u.)
TTTGCACTGGTTTTGTAAGTTGGGGATGTATTGTATGAGGCGGAGTCACCTAGTGCAG	9560 fluorescence intensity (a.u.)
AAACTACCATGGGACTTATATTGCTCCGGTTTTGATAGTTCGGAGTCACCTAGTGCAG	8480 fluorescence intensity (a.u.)
CAAACAGAGCACACCTTTTTCCAGGACATTTGTCAATATTCGGAGTCACCTAGTGCAG	9180 fluorescence intensity (a.u.)
CCTCCTCTCCCTTTTCTGCTGTTTCTCTCTCTCACACACTCGGAGTCACCTAGTGCAG	8470 fluorescence intensity (a.u.)
